Screens (PubChem)
Most compounds without a hit are left out; they make up all but 1.4% or so of the library.
KCNH2 3.1 block: KCNH2 3.1 (human) potassium channel inhibition | AID 720553 | 0.95% of 340,000 active | activity change, % (tested at about 1.8 µM) | U2OS KCNH2 3.1, thallium flux FluxOr; active compounds read low;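 active = maximum activity change below -70%; inconclusive = maximum activity change from -70% to -50%; inactive = maximum activity change above -50%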;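 also: thallium influx rate constant from kinetic fluorescence after stimulation buffer; % is scaled to controls: 0 for no effect and ±100 for the full control effect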
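We transduce U2OS cells with the mutant 3.1 virus, culture them overnight, load FluxOr with Red40 quencher for 45 min, then add stimulation buffer and read kinetically for 2 min to derive a normalized rate constant.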
EPAC2 agonist: EPAC2 (human) agonism. Q8WZA2. Potency, µM (doses to about 154 µM), for inactives: top-dose activation, most hits filed as activators. EPAC2 activation, biochemical qHTS; response scale: 100% = 6.5 mM cAMP response. 0.079% of 360,000 active. AID 720711; also: potency is read from the fitted curve at half-maximal effect; nearly all actives have a fitted effect of over 50% in size
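Setup: EPAC2 100 nM, labeled Rap1B complex 250 nM, free GDP 50 uM. Compound titrations pinned in, brief spin, 5 min room temperature incubation. Kinetic fluorescence read over 30 min, normalized to 6.5 mM cAMP.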
EPAC2 antagonist: blocks human EPAC2 exchange factor; EPAC2 GEF exchange of Rap1B-BODIPY-GDP, fluorescence; Potency, µM (series often up to 114 µM), for the others: at the highest dose activity, negative = inhibition, most hits filed as inhibitors; Q8WZA2; 0.18% of 360,000 active; also: potency is read from the fitted curve at half-maximal effect; % is scaled to controls: 0 for no effect and ±100 for the full control effect; nearly all actives have a fitted effect of over 45% in size
KCNH2 WT inh: blocks the wildtype human KCNH2 potassium channel | AID 720551 | activity change, % at 1.84 µM | U2OS, BacMam KCNH2, thallium flux FluxOr; active compounds read low | Q12809 | 0.37% of 340,000 active;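 active = maximum activity change below -70%; inconclusive = maximum activity change between -70% and -50%; inactive = maximum activity change above -50%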; also: % is scaled to controls: 0 for no effect and ±100 for the full control effect
Target sequence (Q12809 whole entry, looked up): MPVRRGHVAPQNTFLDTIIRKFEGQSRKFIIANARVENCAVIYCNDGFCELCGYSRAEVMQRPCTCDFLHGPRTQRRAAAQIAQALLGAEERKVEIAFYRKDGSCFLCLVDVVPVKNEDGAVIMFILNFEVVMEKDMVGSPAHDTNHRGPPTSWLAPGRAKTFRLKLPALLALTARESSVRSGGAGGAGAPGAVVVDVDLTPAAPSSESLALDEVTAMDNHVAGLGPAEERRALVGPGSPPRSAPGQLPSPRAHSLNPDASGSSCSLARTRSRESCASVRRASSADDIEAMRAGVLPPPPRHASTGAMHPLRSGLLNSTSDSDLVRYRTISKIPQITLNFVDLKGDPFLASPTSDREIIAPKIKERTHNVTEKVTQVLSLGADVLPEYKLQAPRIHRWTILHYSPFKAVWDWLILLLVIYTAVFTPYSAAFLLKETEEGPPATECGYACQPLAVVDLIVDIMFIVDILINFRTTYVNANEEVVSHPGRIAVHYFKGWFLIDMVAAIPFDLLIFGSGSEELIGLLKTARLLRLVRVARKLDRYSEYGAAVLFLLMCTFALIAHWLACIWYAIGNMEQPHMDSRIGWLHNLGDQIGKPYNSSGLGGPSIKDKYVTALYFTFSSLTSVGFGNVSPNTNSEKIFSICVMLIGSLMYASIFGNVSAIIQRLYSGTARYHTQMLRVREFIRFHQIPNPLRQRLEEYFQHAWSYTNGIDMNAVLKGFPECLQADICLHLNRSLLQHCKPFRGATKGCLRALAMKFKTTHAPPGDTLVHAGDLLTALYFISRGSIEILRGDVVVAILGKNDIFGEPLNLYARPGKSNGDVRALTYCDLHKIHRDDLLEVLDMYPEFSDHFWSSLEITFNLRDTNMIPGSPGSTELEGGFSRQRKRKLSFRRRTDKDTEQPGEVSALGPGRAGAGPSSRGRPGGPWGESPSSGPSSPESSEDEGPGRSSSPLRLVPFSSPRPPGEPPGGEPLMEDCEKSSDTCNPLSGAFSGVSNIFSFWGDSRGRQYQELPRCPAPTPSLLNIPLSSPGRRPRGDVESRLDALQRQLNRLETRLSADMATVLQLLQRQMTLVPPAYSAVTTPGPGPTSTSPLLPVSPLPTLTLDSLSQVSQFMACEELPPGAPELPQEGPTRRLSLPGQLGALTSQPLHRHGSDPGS
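U2OS cells were transduced with wild-type KCNH2 virus (2.03 x 10^8 / mL) for 4 h at room temperature, then cultured overnight at 37 C. Thallium flux was read with FluxOr dye. Rate constants were normalized to DMSO controls.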
EPAC1 antagonist: antagonists of human EPAC1; EPAC1 GEF assay, Rap1b-BODIPY-GDP exchange fluorescence; Potency, µM (titrated, usually from 115 µM), inactives show top-dose activity change, negative = inhibition, most hits filed as inhibitors; 0.14% of 360,000 active; AID 720709;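 also: potency is read from the fitted curve at half-maximal effect; plate controls were vehicle for no effect and positive control for full effect; nearly all actives have a fitted effect of over 50% in size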
EPAC1 ag: activates human EPAC1 exchange factor. O95398. EPAC1 agonist qHTS, biochemical assay; response scale: 100% = response to 6.5 mM cAMP. Potency, µM (titrated, usually from 154 µM), inactives show top-dose activation, hits mostly activators. 0.073% of 360,000 active. AID 720707; also: potency is read from the fitted curve at half-maximal effect; nearly all actives have a fitted effect of over 60% in size
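EPAC1 100 nM, Rap1B–BODIPY-GDP 250 nM, unlabeled GDP 50 uM; compound titration; 5 min RT; kinetic read ex480/em540 at 5-min intervals ×30 min; data normalized to 6.5 mM cAMP agonist control.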
Starred values were filed as active, the others as inactive; i = inactive; ? = inconclusive; · = no result shown. Unless noted, calls follow the shape of the dose curve; as a rule, active = well fitted curve in the direction sought with a large enough effect; inconclusive = small, poorly fitted or top-dose-only effect, or another doubt; inactive = no such curve, though single readings can be large; an effect the other way counts as inactive or inconclusive.

SMILES | KCNH2 3.1 block | EPAC2 agonist | EPAC2 antagonist | KCNH2 WT inh | EPAC1 antagonist | EPAC1 ag
CC1(c2ccc3ccccc3c2)NC(=O)N(CC(=O)O)C1=O (stereo not given) | 0.0 | -4.7% | -5.4% | 2.7 | 3.7% | -9.1%
CCc1nc2ccc(C(=O)NCC3CCCCC3)cn2c1N(C)Cc1nccs1 | · | 2.5% | -4.0% | · | 6.0% | -8.9%
CCOC(=O)C1CCCN(CC(O)COC(c2ccccc2)c2ccccc2)C1 (stereo not given) | -96.2* | 5.9% | -4.2% | -76.9* | -12.9% | -5.1%
O=C(CSc1nc2ccccc2c(=O)n1Cc1ccco1)N1CCN(c2ccccc2)CC1 | -107.0* | 8.2% | -3.3% | -103.5* | -1.4% | 8.7%
CCN1CCCC1CNc1ncnc2c1[nH]c1ccc(Cl)cc12 (stereo not given) | -110.4* | -0.7% | -7.7% | -112.3* | -7.3% | 5.1%
COc1ccc(C[C@H]2CN3C(=NC[C@@H]3Cc3ccc(O)cc3)N2C[C@H](C)NC(=O)c2ccc(C)c(Br)c2)cc1 | -17.0 | 7.1% | 13.0% | -163.5* | -19.0% | 2.4%
OCC[C@@H]1C[C@@H](O)[C@H](O)[C@@]2(CCc3ccccc3O2)O1 | 5.2 | 11.8% | -6.7% | -169.0* | 8.0% | 8.7%
Cc1ccc(-c2cc(C(F)F)n3ncc(C(=O)N4CCCc5ccccc54)c3n2)cc1 | 15.4 | -2.1% | 4.7% | -1.6 | 7.9% | 0.0%
CSc1ccc2c(c1)C(N1CCN(C)CC1)Cc1ccc(F)cc1S2 (stereo not given) | -94.1* | 17.4% | -7.2% | ? | -16.9% | -5.6%
Nn1cnnc1N/N=C/c1ccc(Cl)c([N+](=O)[O-])c1 | 1.1 | 2.8% | 5.5% | i | 15.8µM* | -10.9%
COc1cccc(CN2CCC2(C)C(=O)Nc2cccc(Oc3ccccc3)c2)c1F (stereo not given) | · | 12.8% | 10.4% | · | -1.2% | 1.9%
CC(=O)OCCn1c2nc(=O)[nH]c(=O)c-2nc2cc(C)c(C)cc21 | -17.4 | 100µM* | i | -4.2 | i | 50.1µM*
CCN(CC)C(=O)c1cn(C)c(=O)c2cc(OC)c(OC)cc12 | -197.6* | 5.8% | -0.5% | 4.4 | -1.4% | 8.7%
O=C(CCCNC(=O)/C(=C/c1ccc(Br)cc1)NC(=O)c1ccccc1)OCc1ccccc1 | -113.0* | -1.4% | 8.6% | -0.5 | -4.3% | -4.2%
O=C(O)c1ccccc1C(c1ccccc1)c1ccccc1O (stereo not given) | -4.9 | 2.6% | -19.3% | -0.9 | -3.4% | 2.1%
N#Cc1ccc(OC(=O)C2CCN(C3=NS(=O)(=O)c4ccccc43)CC2)cc1 | -0.3 | 5.4% | 4.7% | 5.5 | 3.7% | -6.7%
O=C(COC(=O)C1COc2ccccc2O1)NC(=O)NC1CCCC1 (stereo not given) | -143.3* | -5.0% | -0.8% | -197.8* | 2.1% | 1.1%
CCCNC(=O)CN(C)CC(=O)Nc1ccccc1C#N | 15.0 | 0.1% | 2.7% | · | -9.5% | -3.8%
CC(=O)c1ccc(N(CC(=O)NC2CCCC2)C(=O)c2csnn2)cc1 | -6.0 | 5.8% | 3.3% | 1.4 | 4.2% | 7.3%
O=[N+]([O-])c1ccc(CN2CCOCCOCCN(Cc3ccc([N+](=O)[O-])cc3)CCOCC2)cc1 | -114.9* | 5.9% | -4.1% | -89.9* | 1.5% | 3.6%
O=C(CS(=O)(=O)c1ccccc1)c1cc2cc(F)ccc2oc1=O | 14.6 | 2.5% | 50.1µM* | 28.1 | ? | 2.2%
CCNC(=O)N(C)C[C@H]1N[C@@](C)(C(=O)OC)[C@H]2C(=O)N(C)C(=O)[C@@H]12 | -5.6 | -0.1% | 4.9% | -13.3 | -11.4% | 2.5%
O=c1c(-c2ccc3c(c2)OCCO3)coc2cc(OC3OC(CO)C(O)C(O)C3O)ccc12 (stereo not given) | -6.4 | -6.4% | 5.6% | 1.8 | 3.7% | -6.5%
OC1(c2ccc(Cl)cc2)CCN(Cc2cn[nH]c2-c2ccc(F)cc2)CC1 | -87.6* | -3.4% | 2.6% | -6.2 | -1.1% | 8.0%
CC(NC(=O)c1cccs1)c1ccccc1 (stereo not given) | -95.1* | 8.7% | 9.9% | 5.6 | 5.4% | 6.3%
SMILES | KCNH2 3.1 block | EPAC2 agonist | EPAC2 antagonist | KCNH2 WT inh | EPAC1 antagonist | EPAC1 ag
CC(/C=C1\SC(=S)N(NC(=O)c2ccccc2C)C1=O)=C\c1ccccc1 | -15.9 | 0.3% | -6.8% | -3.2 | -1.6% | 7.0%
O=C(N/N=C/c1ccccc1Cl)c1[nH]c2ccc(Br)cc2c1-c1ccccc1 | -5.2 | -138.5% | -33.7% | 1.7 | 254.4% | 112µM*
O=C(NCc1ccccc1)c1cc(C2COCCN2C(=O)C2CC2)on1 (stereo not given) | · | 3.5% | -17.8% | · | -23.5% | -11.5%
O=C1NN(c2ccccc2)C(=O)/C1=C/c1ccc(-c2ccc(C(=O)O)cc2)o1 | -0.4 | 17.8% | 7.7% | 8.9 | -8.1% | 13.1%
COc1ccc2c(C)cc(=O)[nH]c2c1 | -95.0* | 10.0% | 28.5% | -4.8 | 13.1% | 4.1%
O=C(Nc1ccc(S(=O)(=O)NCc2ccccc2)cc1)C1CCCCC1 | -71.9* | 0.0% | -3.2% | 5.2 | 17.9% | -2.0%
C[C@H](CO)N1C[C@H](C)[C@@H](CN(C)C(=O)Nc2ccc3c(c2)OCO3)Oc2c(NC(=O)C3CCCCC3)cccc2C1=O | -16.1 | -3.1% | -10.6% | 3.4 | -21.1% | -16.3%
O=C(Nc1cccc(-c2nn[nH]n2)c1)c1csc2c1CCCC2 | -2.6 | 9.5% | 2.7% | -4.7 | 0.2% | -3.9%
CC1CCCN(c2nc3ccccc3nc2C(C#N)S(=O)(=O)c2ccccc2)C1 (stereo not given) | -7.1 | -510.9% | 128.5% | -2.0 | 37.0% | 56.2µM*
COc1ccc(OCC(=O)Nc2ccc(S(=O)(=O)Nc3cc(C)on3)cc2)cc1 | -5.6 | -4.0% | 7.4% | 2.4 | -6.8% | -1.6%
Cc1ccc(-c2csc(NC(=O)c3cc([N+](=O)[O-])ccc3N3CCOCC3)n2)cc1 | -6.9 | 4.8% | -10.4% | -108.1* | 10.7% | 1.1%
COc1ccc(CCC(=O)Nc2cc(S(=O)(=O)N3CCCCC3)ccc2N(C)C)cc1 | 0.1 | 2.3% | 9.3% | 2.8 | -9.3% | 2.4%
CC1CN(S(=O)(=O)c2cccc(C(=O)Nc3ccccc3N3CCCCC3)c2)CC(C)O1 (stereo not given) | -37.3 | 3.7% | -5.1% | -22.8 | -29.9% | 10.1%
CCNc1nc(-c2sc(NC(=O)C(C)(C)C)nc2C)c(-n2cc(-c3ccccc3)nn2)s1 | · | 15.0% | 1.5% | · | 1.2% | -3.0%
CCn1cc(CN2CCN(CCc3ccccc3)C(CCO)C2)c(C)n1 (stereo not given) | -13.1 | 0.7% | 15.3% | -2.7 | -9.2% | -5.8%
Cc1cc(C)c(C)c(S(=O)(=O)N2CCC(C(=O)Nc3ccc(S(=O)(=O)N4CCOCC4)cc3)CC2)c1C | -7.5 | 1.4% | -0.9% | 6.9 | -25.4% | 12.0%
COc1ccc(-c2[nH]ncc2CN2CCC(O)(c3ccc(Cl)cc3)CC2)cc1 | -70.0* | 11.9% | 6.3% | 0.5 | -8.8% | -8.1%
O=[N+]([O-])c1ccc(COc2ccc(Br)cc2CN2CCOCC2)cc1 | -90.1* | 20.3% | -5.0% | 12.2 | 1.4% | 17.1%
